Data from PubChem BioAssay (NCATS).
Records with an inconclusive call do not appear. Active and inactive are the calls of the source. The call rests on the fitted dose curve; in most records, active means well fitted curve in the direction sought with a large enough effect; inconclusive means small, poorly fitted or top-dose-only effect, or another doubt; inactive means no such curve, though single readings can be large; an effect the other way counts as inactive or inconclusive.

Tests used:
[1] = qHTS of pediatric cancer cell lines to identify multiple opportunities for drug repurposing: Primary screen for NB-EBc1 cells (AID 1347095)
In short: (§1)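 Plated cells (500-1,000 per well, growth media) were allowed to settle for 5 hours, treated with compound dilutions for 48 hours, then lysed with CellTiter-Glo for 15 min at room temperature before luminescence reading.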

[2] = qHTS of pediatric cancer cell lines to identify multiple opportunities for drug repurposing: Primary screen for U-2 OS cells (AID 1347096); further: nearly all actives have a fitted effect of over 50% in size
In short: (§2)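 Cells (500-1,000/well) rested 5 h, then received compounds for 48 h; metabolically active cells were measured by CellTiter-Glo luminescence. Final concentrations spanned up to 46 µM (MIPE, 11-point) or 0.59 nM-46 µM (NPC, 8-point) in primary screens, 11-point in follow-ups.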

[3] = qHTS of pediatric cancer cell lines to identify multiple opportunities for drug repurposing: Primary screen for Saos-2 cells (AID 1347097); further: nearly all actives have a fitted effect of over 40% in size
In short: as §1

[4] = qHTS of pediatric cancer cell lines to identify multiple opportunities for drug repurposing: Primary screen for SK-N-SH cells (AID 1347098);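 further: DMSO served as neutral control and bortezomib at 2.3 µM as positive control; nearly all actives have a fitted effect of over 65% in size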
In short: as §2

[5] = qHTS of pediatric cancer cell lines to identify multiple opportunities for drug repurposing: Primary screen for NB1643 cells (AID 1347099); further: nearly all actives have a fitted effect of over 50% in size
In short: as §1

[6] = qHTS of pediatric cancer cell lines to identify multiple opportunities for drug repurposing: Primary screen for LAN-5 cells (AID 1347100)
In short: as §2

[7] = qHTS of pediatric cancer cell lines to identify multiple opportunities for drug repurposing: Primary screen for BT-12 cells (AID 1347101); further: nearly all actives have a fitted effect of over 25% in size
In short: as §2

[8] = qHTS of pediatric cancer cell lines to identify multiple opportunities for drug repurposing: Primary screen for Rh18 cells (AID 1347102); further: nearly all actives have a fitted effect of over 65% in size
In short: as §2

[9] = qHTS of pediatric cancer cell lines to identify multiple opportunities for drug repurposing: Primary screen for OHS-50 cells (AID 1347103); further: nearly all actives have a fitted effect of over 40% in size
In short: as §2

[10] = qHTS of pediatric cancer cell lines to identify multiple opportunities for drug repurposing: Primary screen for MG 63 (6-TG R) cells (AID 1347105); further: nearly all actives have a fitted effect of over 50% in size
In short: as §1

[11] = qHTS of pediatric cancer cell lines to identify multiple opportunities for drug repurposing: Primary screen for control Hh wild type fibroblast cells (AID 1347106);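 further: series mostly up to about 46 µM; a drop in luminescence marks cytotoxicity and a rise apparent proliferation; nearly all actives have a fitted effect of over 55% in size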
In short: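 Viability after 48 h compound treatment at 37C, 500-1,000 cells/well, read as ATP luminescence with CellTiter-Glo. Primary screens used 11-point (MIPE, 0.78 nM-46 µM) or 8-point (NPC, 0.59 nM-46 µM) final concentrations; follow-up screens used 11-point dilutions.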

[12] = qHTS of pediatric cancer cell lines to identify multiple opportunities for drug repurposing: Primary screen for Rh30 cells (AID 1347107); further: series mostly up to about 46 µM; nearly all actives have a fitted effect of over 75% in size
In short: as §2

[13] = qHTS of pediatric cancer cell lines to identify multiple opportunities for drug repurposing: Primary screen for Rh41 cells (AID 1347108);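 further: series mostly up to about 46 µM; luminescence drop marks cytotoxic hits; nearly all actives have a fitted effect of over 70% in size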
In short: as §1

[14] = qHTS of pediatric cancer cell lines to identify multiple opportunities for drug repurposing: Primary screen for RD cells (AID 1347104); further: nearly all actives have a fitted effect of over 55% in size
In short: as §1

[15] = qHTS of pediatric cancer cell lines to identify multiple opportunities for drug repurposing: Confirmatory screen for NB1643 cells (AID 1347109); further: potency means the concentration at half of the fitted maximal effect; nearly all actives have a fitted effect of over 45% in size
In short: as §2

[16] = qHTS of pediatric cancer cell lines to identify multiple opportunities for drug repurposing: Confirmatory screen for A673 cells (AID 1347110);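 further: potency means the concentration at half of the fitted maximal effect; cells exposed to compound for 48 h before the viability read; nearly all actives have a fitted effect of over 65% in size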
In short: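 Viability was read as ATP luminescence (CellTiter-Glo) after 48 h of compound exposure at 37 C in A673 cells seeded at 500-1,000/well. Titrations reached 46 uM final, with 11 points in the confirmatory screen. Concentration-response curves were fitted directly.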

[17] = qHTS of pediatric cancer cell lines to identify multiple opportunities for drug repurposing: Confirmatory screen for SK-N-MC cells (AID 1347111); conditions: SK-N-MC cell viability;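 further: potency means the concentration at half of the fitted maximal effect; cells exposed to compound for 48 h before the readout; nearly all actives have a fitted effect of over 70% in size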
In short: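 Seed 500-1,000 cells/well; rest 5 h at 37 degrees C. Pin-transfer compounds, 11-point titration. Incubate 48 h. Add CellTiter-Glo, 15 min RT, read luminescence.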

[18] = qHTS of pediatric cancer cell lines to identify multiple opportunities for drug repurposing: Confirmatory screen for LAN-5 cells (AID 1347113); further: potency means the concentration at half of the fitted maximal effect; nearly all actives have a fitted effect of over 65% in size
In short: as §2

[19] = qHTS of pediatric cancer cell lines to identify multiple opportunities for drug repurposing: Confirmatory screen for DAOY cells (AID 1347114); further: nearly all actives have a fitted effect of over 65% in size
In short: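 Viability measured as metabolically active cells via CellTiter-Glo luminescence following 48 hours of compound exposure, 11-point dilutions in confirmatory testing. 500-1,000 cells/well plated 5 hours before dosing; controls were DMSO and 2.3 µM bortezomib.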

Measured: Potency

CSc1ccc(C(=O)c2[nH]c(=O)[nH]c2C)cc1
not listed: [14] | [15] | [16] | [17] | [18] | [19]
inactive: all other assays above

O=C(CCNNC(=O)c1ccncc1)NCc1ccccc1
not listed: [9] | [11] | [15] | [16] | [17] | [18] | [19]
inactive: all other assays above

CCN(CC)CCNC(=O)c1ccc(NC(C)=O)cc1
not listed: [11] | [15] | [16] | [17] | [18] | [19]
inactive: all other assays above

C[C@]12CCC(=O)C=C1CC[C@@H]1[C@@H]2C(=O)C[C@@]2(C)[C@H]1CC[C@]2(O)C(=O)CO
not listed: [9] | [11] | [12] | [15] | [16] | [17] | [18] | [19]
inactive: all other assays above

CN(C)CCN(Cc1cccs1)c1ccccn1
not listed: [9] | [10] | [14] | [15] | [16] | [17] | [18] | [19]
inactive: all other assays above

CCCN(CCC)C(=O)C(CCC(=O)O)NC(=O)c1ccccc1 (stereo not drawn)
not listed: [10] | [15] | [16] | [17] | [18] | [19]
inactive: all other assays above

c1ccc2c(c1)CCCC2C1=NCCN1 (stereo not drawn)
not listed: [14] | [15] | [16] | [17] | [18] | [19]
inactive: all other assays above

CO[C@@]1(NC(=O)CSCC#N)C(=O)N2C(C(=O)O)=C(CSc3nnnn3C)CS[C@@H]21
not listed: [7] | [11] | [15] | [16] | [17] | [18] | [19]
inactive: all other assays above

Cc1cccc(C)c1NC(=O)C(C)N (stereo not drawn)
not listed: [9] | [12] | [15] | [16] | [17] | [18] | [19]
inactive: all other assays above

O=C(O)CCCCCCCC(=O)O
not listed: [7] | [15] | [16] | [17] | [18] | [19]
inactive: all other assays above

NC(=Nc1ccccc1)Nc1ccccc1
not listed: [9] | [14] | [15] | [16] | [17] | [18] | [19]
inactive: all other assays above

CCCOc1ccccc1-c1nc2n[nH]nc2c(=O)[nH]1
not listed: [11] | [15] | [16] | [17] | [18] | [19]
inactive: all other assays above

Cc1scc2c1N(C(=O)CN1CCN(C)CC1)c1ccccc1NC2=O
not listed: [9] | [15] | [16] | [17] | [18] | [19]
inactive: all other assays above

c1cnc(N2CCN(Cc3ccc4c(c3)OCO4)CC2)nc1
not listed: [10] | [12] | [15] | [16] | [17] | [18] | [19]
inactive: all other assays above

C[C@]12C=CC(=O)C=C1CC[C@H]1[C@@H]3C[C@@H](O)[C@](O)(C(=O)CO)[C@@]3(C)C[C@H](O)[C@@]12F
active: [15] 6.57 µM | [16] 1.04 µM | [17] 7.37 µM | [18] 9.27 µM
not listed: [10]
inactive: all other assays above

CC1=NS(=O)(=O)c2cc(Cl)ccc2N1
not listed: [15] | [16] | [17] | [18] | [19]
inactive: all other assays above

COc1ccc([C@@H]2Sc3ccccc3N(CCN(C)C)C(=O)[C@@H]2OC(C)=O)cc1
not listed: [9] | [15] | [16] | [17] | [18] | [19]
inactive: all other assays above
